# Measured values reported in the supplement of paper PMC10338343.
# ± gives the standard deviation.
# How the values were obtained:
# [1] = test system: MILI (PIWIL2) piRISC loaded with L1MC piRNA (26 nt); test: pre-steady-state target cleavage rate (min^-1); guide: L1MC piRNA 5'p-UAACUAAAUACUAUGCAAGCUGUAGG; higher = faster piRNA-guided slicing of the target;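 further: 1 nM active piRISC with 0.1 nM target library at 33 °C single turnover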
# Summary of the method: (§1)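 Reactions were run for 0–8 or 0–960 min at 33 °C in HEPES–potassium acetate buffer, combining 1 nM active affinity-purified piRISC with one synthetic guide, […] transcribed, DNA-blocked target RNA library and, in some cases, 500 nM GTSF1 partner protein. Sequencing of uncleaved targets followed, with normalisation to depth and to weakly complementary targets. Three trials were pooled, k3 was capped at 0.0001 min^-1, and the pre-steady-state cleavage rate was taken from a burst-and-steady-state fit.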
# [2] = test system: EfPiwi piRISC loaded with L1MC piRNA (26 nt); test: pre-steady-state target cleavage rate (min^-1); auxiliary factor: 500 nM Ephydatia muelleri Gtsf1; guide: L1MC piRNA 5'p-UAACUAAAUACUAUGCAAGCUGUAGG; MIWI and MILI are mouse PIWI proteins and EfPiwi is from a freshwater sponge; tags in brackets are library labels; higher = faster piRNA-guided slicing of the target
# Summary of the method: as §1
# [3] = auxiliary factor: 500 nM mouse GTSF1
# [4] = auxiliary factor: none (no GTSF1)
Sequence,"pre-steady-state target cleavage rate [1, 3]","pre-steady-state target cleavage rate [1, 4]",pre-steady-state target cleavage rate [2]
UCCUGGAUGAGCCUUGCAUAGUAUUUAGUUA,0.16 ± 0.02,0.0071 ± 0.0027,0.00885 ± 0.0032
UCCUCCUACAGCUUGCAAAGUAUUUACUUA,0.0765 ± 0.013,0.0033 ± 0.0019,0.00282 ± 0.0024
UCCUGGUACAGAUUGCAUAGUAUUUAGUUA,0.257 ± 0.028,0.0104 ± 0.0044,0.0131 ± 0.0038
UCCUCCUACAGCUUGGAAAGUAUUUAGUUA,0.141 ± 0.014,0.00715 ± 0.0023,0.0615 ± 0.013
UCCUGGAUCAGCUUGCAUAGUAUUUAGUUG [g2:g22:cont:t1G],0.285 ± 0.018,0.00983 ± 0.0019,0.0209 ± 0.0054
UCCUGCUACAGCUUGUAUAGUAUUUAGUUA,0.255 ± 0.015,0.00693 ± 0.0021,0.029 ± 0.0067
UCCUGCUACAGCUUGCAUCGUAUUUAGUUA,0.168 ± 0.022,0.006 ± 0.0019,0.0091 ± 0.0022
UCCUGGUACAGCUUGCAUAGUAGUUUAGUUA,0.217 ± 0.028,0.00833 ± 0.003,0.0074 ± 0.0029
UCCUGCUAAGCUUGCAUAGUAUUUAGUUA,0.182 ± 0.018,0.00403 ± 0.0019,0.00771 ± 0.0024
UCCUCCUACUGCUUGCAUAGAAUUUAGUUA,0.0415 ± 0.0062,0.00232 ± 0.002,0.00761 ± 0.0021
UCCUGGAUGUCGAUGUAUAGUAUUUAGUUA,0.0919 ± 0.011,0.0069 ± 0.002,0.00398 ± 0.003
UCCUGCUUCAGCUUGCAUACUAUUUAGUUA,0.0698 ± 0.01,0.00358 ± 0.002,0.00801 ± 0.0025
UCCUGGAUGUGCAUUGCAUAGUAUUUAGUUA,0.182 ± 0.023,0.0119 ± 0.0039,0.0129 ± 0.0042
UCCUGCAACAGCUAGCAUAGUAUUUAGUUA,0.289 ± 0.02,0.0104 ± 0.0028,0.0145 ± 0.004
UCCUCCUAGAGCUUGCAUAGUAUUUAGUAA,0.201 ± 0.021,0.00313 ± 0.0024,0.00608 ± 0.0021
UCCUGCUACAGCUUGCAUAGUAUUUAGGUUA,0.265 ± 0.042,0.00346 ± 0.0028,0.00526 ± 0.0014
UCCUCCUACAGCUUGCAUUGUAUUUAGUUA,0.222 ± 0.014,0.00744 ± 0.0019,0.0211 ± 0.0059
UCCUCCAUGAGCUUGCAUAGUAUUUAGUUA,0.279 ± 0.016,0.00711 ± 0.0021,0.0146 ± 0.004
UCCUGGUGCAGCUUGCAUAGUAUUUAGUUA,0.287 ± 0.017,0.0103 ± 0.0029,0.0864 ± 0.018
UCCUGGAUGUGCUUACAUAGUAUUUAGUUA,0.122 ± 0.015,0.0117 ± 0.0028,0.0113 ± 0.0041
UCCUGGAACAGCAUGCAUAGUAAUUAGUUA,0.225 ± 0.017,0.00873 ± 0.0024,0.0139 ± 0.0048
UCCUGGAUGAGCUUGCAUAGUAUUAAGUUA,0.194 ± 0.029,0.00479 ± 0.0019,0.00469 ± 0.0021
UCCUGGUACUGCAUGCAUAGUAUUUAGUUA,0.222 ± 0.02,0.00932 ± 0.0034,0.0111 ± 0.0032

Sequence,"pre-steady-state target cleavage rate [1, 3]","pre-steady-state target cleavage rate [1, 4]",pre-steady-state target cleavage rate [2]
UCCUGCUACAGCUAGGAUAGUAUUUAGUUA,0.259 ± 0.015,0.00677 ± 0.0024,0.011 ± 0.0037
UCCUCCUACGAGCUUGCAUAGUAUUUAGUUA,0.163 ± 0.018,0.00585 ± 0.0022,0.0144 ± 0.0051
UCCUGGAUCUGCUUGCAUAGUAAUUAGUUA,0.2 ± 0.017,0.00416 ± 0.0027,0.0152 ± 0.005
UCCUCCUACAGAUUGCAUAGUAUUUAGUUA,0.236 ± 0.014,0.00814 ± 0.0018,0.0555 ± 0.014
UCCUGGAUGAGCUUGCAUAGUAUCUAGUUA,0.131 ± 0.019,0.00451 ± 0.0026,0.00844 ± 0.003
UCCUGGAUGUGCUUGCAUCGUAUUUAGUUA,0.0778 ± 0.017,0.0103 ± 0.0028,0.00598 ± 0.0028
UCCUGGUACAGCUUGCAUGGUAUUUAGUUA,0.298 ± 0.021,0.0136 ± 0.0044,0.00828 ± 0.0033
UCCUGGAUGUGCUUGCAUAGUAUUUGGUUA,0.131 ± 0.013,0.01 ± 0.0034,0.00579 ± 0.003
UCCUGGUACAGCUUGCAUAGUAUGUUAGUUA,0.184 ± 0.03,0.00462 ± 0.0027,0.00488 ± 0.0028
UCCUGGAAGAGCAUGCAUAGUAUUUAGUUA,0.196 ± 0.015,0.00911 ± 0.0029,0.0132 ± 0.004
UCCUGGAACAGCUAGCAUAGUAUUUAGUUA,0.242 ± 0.019,0.00629 ± 0.0023,0.015 ± 0.0041
UCCUCCUACACGCUUGCAUAGUAUUUAGUUA,0.207 ± 0.013,0.00734 ± 0.0025,0.00856 ± 0.003
UCCUGGAUGCGCUUGCAUAGUAUUUAGUUA,0.239 ± 0.016,0.0108 ± 0.0028,0.0286 ± 0.0065
UCCUGGAACAGCUUGGAUAGUAUAUAGUUA,0.215 ± 0.027,0.00403 ± 0.0027,0.00939 ± 0.0043
UCCUGGUUCAGGUUGCAUAGUAUUUAGUUA,0.21 ± 0.023,0.0182 ± 0.005,0.0166 ± 0.0047
UCCUGGUACAGCUAGGAUAGUAUUUAGUUA,0.191 ± 0.026,0.00723 ± 0.0022,0.00331 ± 0.0017
UCCUGCUUCAGGUUGCAUAGUAUUUAGUUA,0.235 ± 0.015,0.0111 ± 0.003,0.0664 ± 0.015
UCCUCCUUACAGCUUGCAUAGUAUUUAGUUA,0.301 ± 0.014,0.011 ± 0.0028,0.117 ± 0.03
UCCUGCUACAGCUUGCAUAGUAUUUAGUCA,0.202 ± 0.033,0.00397 ± 0.0022,0.00386 ± 0.0017
UCCUGCUACAGCUUGCAUAGUUUUUAGUUA,0.0767 ± 0.014,0.00327 ± 0.0022,0.00538 ± 0.0021
UCCUCCUACAGCUUGCAUAGUACUUAGUUA,0.277 ± 0.018,0.00759 ± 0.002,0.013 ± 0.0053
UCCUCCUACAGCUUGCAUAGUGAUUUAGUUA,0.0192 ± 0.0061,0.00528 ± 0.0024,0.00415 ± 0.0025
UCCUGGAUGAGCUUGCAUAGUAUAUAGUUA,0.24 ± 0.031,0.00759 ± 0.0023,0.00625 ± 0.0026
